This passage reports growth results from PubChem BioAssay (NCI).

Test systems include SK-MEL-2 melanoma; EKVX NSCLC; SN12C renal; UO-31 renal; TK-10 renal; ACHN renal; CAKI-1 renal; A498 renal; CCRF-CEM leukemia; RPMI-8226 leukemia; OVCAR-8 ovarian; OVCAR-5 ovarian; OVCAR-4 ovarian; SK-OV-3 ovarian; IGROV1 ovarian; OVCAR-3 ovarian; HS 578T breast; NCI/ADR-RES ovarian.
Assay in all cases: NCI-60 one-dose screen, 48 h (100 = growth as untreated, 0 = no growth, -100 = all killed)
Holding throughout (details): 10 µM unless noted

The panel holds about 83,000 compounds, 20% with a hit somewhere; the sample as a whole holds those more often.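 Values shown are percent growth following 48 h exposure of cells in 96-well plates to a single concentration of compound; below 10 was considered active.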 A number with no mark means an inactive call. Activity calls are given as the source filed them.

For `CC(C)(C)OC(=O)Nc1ccc2c(c1)C(NC(=O)Nc1cccc(C#N)c1)CC(C)(C)O2` (stereo not drawn), the growth in the assay with SK-MEL-2 melanoma was 36.3%; with EKVX NSCLC, 32.2%; with SN12C renal, 62.9%; with UO-31 renal it was 40.8%; in the assay on TK-10 renal, 39.3%; with ACHN renal, 50.9%. In addition, the growth is 39.2% in the assay with CAKI-1 renal; 57.5% in the assay on A498 renal; 41.7% in the assay on CCRF-CEM leukemia; 22.3% in the assay on RPMI-8226 leukemia; 45.6% in the assay on OVCAR-8 ovarian; 87.6% in the assay with OVCAR-5 ovarian. The growth is 38.6% in the assay with OVCAR-4 ovarian; 58% with SK-OV-3 ovarian; 46% with IGROV1 ovarian; 48% in the assay with OVCAR-3 ovarian; 85.5% with HS 578T breast; 48% with NCI/ADR-RES ovarian.
With `c1ccc(-c2nc([P+](c3ccccc3)(c3ccccc3)c3ccccc3)c(N3CCOCC3)o2)cc1`, the growth was -25.3% (active) in the assay with SK-MEL-2 melanoma; 14.9% with EKVX NSCLC; 1.32% (active) with SN12C renal; 74% with UO-31 renal; 29.9% in the assay on TK-10 renal; 13.2% in the assay on ACHN renal. The growth is 50.9% with CAKI-1 renal; 11.7% in the assay with A498 renal; 13.4% in the assay on CCRF-CEM leukemia; -28.5% (active) in the assay with RPMI-8226 leukemia; 1.55% (active) with OVCAR-8 ovarian; 11.1% in the assay on OVCAR-5 ovarian. Besides, the growth is 11.4% in the assay on OVCAR-4 ovarian; 16.7% in the assay with IGROV1 ovarian; 11% in the assay on OVCAR-3 ovarian; 24.9% in the assay on HS 578T breast; 92.8% with NCI/ADR-RES ovarian.
Consider `O=c1[nH]ccc2nc(N3CCC(O)CC3)nc(Nc3ccc(N4CCOCC4)cc3)c12`, for which the growth in the assay with SK-MEL-2 melanoma is 69.3%; in the assay with EKVX NSCLC, 89%; in the assay on SN12C renal it was 37.8%; in the assay with UO-31 renal, 38.2%; with TK-10 renal it was 82.1%; with ACHN renal, 55.5%. Also, the growth in the assay on CAKI-1 renal was 26.3%; in the assay with A498 renal it was 57.9%; in the assay on CCRF-CEM leukemia it was 70.6%; in the assay on RPMI-8226 leukemia it was 80.9%; with OVCAR-8 ovarian, 85.5%; with OVCAR-5 ovarian it was 42.6%. Besides, the growth with OVCAR-4 ovarian is 112%; with SK-OV-3 ovarian, 14.9%; in the assay with IGROV1 ovarian, 47.3%; in the assay on OVCAR-3 ovarian, 101%; in the assay on HS 578T breast, 45.7%; in the assay with NCI/ADR-RES ovarian it was 95.2%.
Consider `Cc1ccc(N2CCN(C(=S)c3cccs3)CC2)cc1`, for which the growth with SK-MEL-2 melanoma was 94.9%; in the assay with EKVX NSCLC, 108%; with SN12C renal, 102%; in the assay with UO-31 renal, 94.8%; in the assay with TK-10 renal, 87.3%; with ACHN renal, 120%. The growth was 96.4% in the assay on CAKI-1 renal; 99.1% with A498 renal; 95.3% in the assay on CCRF-CEM leukemia; 95.6% in the assay on RPMI-8226 leukemia; 100% in the assay on OVCAR-8 ovarian; 96.8% in the assay on OVCAR-5 ovarian. Moreover, the growth in the assay with OVCAR-4 ovarian was 107%; with SK-OV-3 ovarian, 106%; in the assay on IGROV1 ovarian it was 99.3%; in the assay on OVCAR-3 ovarian it was 113%; in the assay on HS 578T breast, 124%; with NCI/ADR-RES ovarian, 112%.
`O=C1CCC2=C3C4CCCCC4C(=O)C4CCCC(OC2C1)C34` (stereo not drawn): the growth in the assay with SK-MEL-2 melanoma was 3.05% (active); in the assay with EKVX NSCLC it was 97.2%; in the assay on SN12C renal it was 14.1%; with UO-31 renal, -43.5% (active); in the assay on TK-10 renal it was 64.3%; in the assay with ACHN renal it was -23.3% (active). Moreover, the growth was -27.2% (active) with CAKI-1 renal; 104% with A498 renal; 15.6% in the assay on CCRF-CEM leukemia; -4.93% (active) with RPMI-8226 leukemia; 6.21% (active) with OVCAR-8 ovarian; 108% in the assay on OVCAR-5 ovarian. Besides, the growth in the assay with OVCAR-4 ovarian was 22.1%; in the assay with SK-OV-3 ovarian it was 78.4%; with IGROV1 ovarian it was -2.77% (active); with HS 578T breast it was 26.5%; in the assay with NCI/ADR-RES ovarian, 3.01% (active).
For `O=C(/C=C/c1ccc(Cl)nc1)c1ccc(Cl)cc1Cl`, the growth with SK-MEL-2 melanoma was 106%; in the assay with EKVX NSCLC, 97.5%; with SN12C renal it was 106%; in the assay with UO-31 renal it was 89.3%; in the assay with TK-10 renal, 100%; in the assay on ACHN renal, 93.1%. The growth with CAKI-1 renal is 71.2%; in the assay on A498 renal it was 88.8%; with CCRF-CEM leukemia, 7% (active); in the assay on OVCAR-8 ovarian, 95.6%; with OVCAR-5 ovarian it was 91.4%; in the assay with OVCAR-4 ovarian it was 87.3%. Also, the growth in the assay with SK-OV-3 ovarian is 106%; in the assay with IGROV1 ovarian it was 96.9%; in the assay on OVCAR-3 ovarian, 78.5%; in the assay on HS 578T breast it was 110%; in the assay on NCI/ADR-RES ovarian, 102%.
Turning to `CC(=O)OC[C@H]1OC(Sc2sc(C(=O)c3ccc(Br)cc3)c(N)c2-c2nc3ccccc3s2)[C@H](OC(C)=O)[C@@H](OC(C)=O)[C@@H]1OC(C)=O` (stereo partly drawn), the growth in the assay with SK-MEL-2 melanoma is 107%; with EKVX NSCLC it was 72.7%; with SN12C renal, 33%; with UO-31 renal, 64.6%; in the assay on TK-10 renal, 111%; in the assay on ACHN renal it was 54.9%. Besides, the growth with CAKI-1 renal is 63.8%; in the assay on A498 renal, 87.8%; with CCRF-CEM leukemia it was 44.1%; in the assay on RPMI-8226 leukemia, 43%; with OVCAR-8 ovarian, 46.1%; in the assay with OVCAR-5 ovarian, 65.7%. Besides, the growth with OVCAR-4 ovarian was 12.9%; in the assay on SK-OV-3 ovarian it was 96.6%; with IGROV1 ovarian, 45.6%; in the assay with OVCAR-3 ovarian, 76.2%; in the assay on HS 578T breast, 43%; in the assay with NCI/ADR-RES ovarian, 57.9%.
Take `CS(=O)c1cccc(-c2ccc3nc(N)n(-c4ccc(C(F)(F)F)cc4)c(=O)c3c2)c1` (stereo not drawn): the growth with SK-MEL-2 melanoma was 98.2%; with EKVX NSCLC, 108%; with SN12C renal it was 96.3%; in the assay with UO-31 renal, 75.8%; in the assay with TK-10 renal it was 94.7%; with ACHN renal, 105%. In addition, the growth in the assay with CAKI-1 renal is 96.3%; in the assay on A498 renal it was 107%; in the assay on CCRF-CEM leukemia, 99.7%; in the assay on RPMI-8226 leukemia, 97.4%; in the assay on OVCAR-8 ovarian, 96.3%; in the assay with OVCAR-5 ovarian, 100%. The growth in the assay on OVCAR-4 ovarian is 100%; with SK-OV-3 ovarian, 102%; with IGROV1 ovarian it was 102%; with OVCAR-3 ovarian, 101%; in the assay on HS 578T breast, 88.4%; with NCI/ADR-RES ovarian, 103%.
On to `CCN1C(=O)N(CC)C2Nn3c(s/c(=C\c4ccc(Cl)cc4Cl)c3=O)=NC21` (stereo not drawn), for which the growth in the assay on SK-MEL-2 melanoma was 71.2%; with EKVX NSCLC, 68.8%; in the assay with SN12C renal, 43.3%; with UO-31 renal, 53.5%; in the assay on TK-10 renal it was 15.8%; in the assay with ACHN renal, 37.6%. Further, the growth with CAKI-1 renal is 36.9%; in the assay on A498 renal, 21.4%; in the assay on CCRF-CEM leukemia, 41.7%; in the assay with RPMI-8226 leukemia it was 47.2%; in the assay on OVCAR-8 ovarian, 36.1%; with OVCAR-5 ovarian, 54.5%. In addition, the growth in the assay with SK-OV-3 ovarian is 70.2%; with IGROV1 ovarian, 40.6%; with OVCAR-3 ovarian, 17.4%; in the assay on HS 578T breast, 55.4%; with NCI/ADR-RES ovarian, 14.7%.
